Reference: PubChem BioAssay
Unmarked numbers belong to inactive results. For some assays here: Results with a measured potency or affinity are listed apart. Activity calls are given as the source filed them. Unless noted, the rule behind the calls is not given here.

Key:
[1] = antimalarial activity against Dd2 strain (AID 2302;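 active = growth inhibition above 50% at the single 2 µM test dose, taken to imply half-maximal potency below 2 µM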;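 note: 0% = DMSO untreated growth and 100% = chloroquine plus artemisinin killed control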); details: P. falciparum Dd2 in RBCs, LDH growth readout, 72 h; at 2 µM; hits give high values
[2] = HepG2 cytotoxicity, primary screen, cytotoxicity control for P. falciparum antimalarial project, cell-based, ATP luminescence (AID 2303;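 active = inhibition above 50%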;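 note: 0% = DMSO wells and 100% = digitonin-killed cells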); details: HepG2 viability, 24-48 h, at 10 µM, hits give high values
[3] = target: L-lactate dehydrogenase (Plasmodium falciparum (isolate CDC / Honduras)) (UniProt Q27743); assay: PfLDH activity inhibition – cell lysate, 3D7 strain, counter-screen for P. falciparum growth inhibition project (AID 2304);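 note: 0% = vehicle and 100% = reference inhibitor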; details: P. falciparum 3D7 crude extract, LDH APAD/NBT absorbance; at 2 µM; hits give high values
[4] = inhibition of 3D7 malaria parasite growth – strain 3D7 (AID 2306);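 note: 0% = DMSO wells and 100% = chloroquine plus artemisinin control wells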; details: P. falciparum 3D7 erythrocytic growth, LDH absorbance, 72 h; at 2 µM; hits give high values
[5] = target: Calcium-dependent protein kinase 1 (Plasmodium falciparum (isolate 3D7)) (UniProt P62344); assay: PfCDPK1 kinase inhibitors, biochemical, TCAMS library (AID 1159585; cut-off not given, nearly all actives have IC50 up to about 0.98 µM;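 note: inhibitors leave more ATP so luminescence rises with inhibition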); details: recombinant PfCDPK1, Kinase-Glo ATP depletion luminescence
[6] = target: Plasmodium falciparum protein kinase 6 (PK6, PF3D7_1337100) (UniProt Q8IDW1); assay: PfPK6 kinase inhibitors, biochemical, TCAMS library (AID 1159586); details: recombinant PfPK6, Kinase-Glo ATP depletion luminescence
[7] = target: Protein kinase 7 (PK7), Plasmodium falciparum 3D7 (PF3D7_0213400) (UniProt Q7YTF7); assay: inhibition of Plasmodium PK7 catalytic activity – biochemical, TCAMS antimalarial set, Kinase-Glo luminescence (AID 1159587); details: recombinant PfPK7, Kinase-Glo ATP depletion luminescence
[8] = target: Calcium-dependent protein kinase 4 (Plasmodium falciparum (isolate 3D7)) (UniProt Q8IBS5); assay: PfCDPK4 kinase inhibitors, biochemical, TCAMS library (AID 1159588; cut-off not given, nearly all actives have IC50 up to about 0.91 µM); details: recombinant PfCDPK4, Kinase-Glo ATP depletion luminescence
Calcium-dependent protein kinase 4 (Plasmodium falciparum (isolate 3D7)), sequence (Q8IBS5 whole entry, looked up): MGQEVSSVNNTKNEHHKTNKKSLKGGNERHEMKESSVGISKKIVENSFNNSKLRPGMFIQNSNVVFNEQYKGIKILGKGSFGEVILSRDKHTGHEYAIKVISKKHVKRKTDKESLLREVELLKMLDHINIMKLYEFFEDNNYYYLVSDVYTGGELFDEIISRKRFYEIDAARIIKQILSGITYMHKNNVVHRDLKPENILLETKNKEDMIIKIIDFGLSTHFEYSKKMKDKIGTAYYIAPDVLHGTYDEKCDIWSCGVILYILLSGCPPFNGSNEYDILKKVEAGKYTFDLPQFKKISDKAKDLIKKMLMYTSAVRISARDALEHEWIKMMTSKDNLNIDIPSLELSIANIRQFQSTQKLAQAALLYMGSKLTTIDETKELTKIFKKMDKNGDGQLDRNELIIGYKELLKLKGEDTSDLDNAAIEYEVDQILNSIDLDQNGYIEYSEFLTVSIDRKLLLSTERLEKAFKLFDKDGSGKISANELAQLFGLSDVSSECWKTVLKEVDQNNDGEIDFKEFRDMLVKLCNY

Plasmodium falciparum protein kinase 6 (PK6, PF3D7_1337100), sequence (Q8IDW1 1-305): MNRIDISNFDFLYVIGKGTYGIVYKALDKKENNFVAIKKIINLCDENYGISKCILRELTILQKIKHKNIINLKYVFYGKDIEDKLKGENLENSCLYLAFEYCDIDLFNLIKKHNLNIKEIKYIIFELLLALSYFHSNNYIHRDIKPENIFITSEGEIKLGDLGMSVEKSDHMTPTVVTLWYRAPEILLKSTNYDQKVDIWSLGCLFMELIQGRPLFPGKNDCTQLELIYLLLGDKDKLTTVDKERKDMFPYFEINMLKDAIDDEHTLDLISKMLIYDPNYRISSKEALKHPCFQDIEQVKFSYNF
Calcium-dependent protein kinase 1 (Plasmodium falciparum (isolate 3D7)), sequence (P62344 whole entry, looked up): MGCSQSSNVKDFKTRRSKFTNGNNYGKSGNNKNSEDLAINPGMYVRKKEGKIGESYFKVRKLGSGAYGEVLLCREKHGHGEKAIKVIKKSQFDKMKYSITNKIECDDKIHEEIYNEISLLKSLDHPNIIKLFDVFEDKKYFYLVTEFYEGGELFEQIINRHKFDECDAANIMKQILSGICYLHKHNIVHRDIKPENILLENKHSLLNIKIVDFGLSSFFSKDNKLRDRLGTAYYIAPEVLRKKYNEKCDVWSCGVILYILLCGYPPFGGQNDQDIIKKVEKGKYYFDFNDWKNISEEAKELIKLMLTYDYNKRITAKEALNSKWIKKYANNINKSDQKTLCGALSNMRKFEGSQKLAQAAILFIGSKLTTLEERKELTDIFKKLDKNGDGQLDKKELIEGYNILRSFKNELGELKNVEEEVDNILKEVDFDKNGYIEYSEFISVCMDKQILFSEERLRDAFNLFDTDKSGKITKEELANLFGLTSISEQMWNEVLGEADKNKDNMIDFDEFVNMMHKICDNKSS
L-lactate dehydrogenase (Plasmodium falciparum (isolate CDC / Honduras)), sequence (Q27743 whole entry, looked up): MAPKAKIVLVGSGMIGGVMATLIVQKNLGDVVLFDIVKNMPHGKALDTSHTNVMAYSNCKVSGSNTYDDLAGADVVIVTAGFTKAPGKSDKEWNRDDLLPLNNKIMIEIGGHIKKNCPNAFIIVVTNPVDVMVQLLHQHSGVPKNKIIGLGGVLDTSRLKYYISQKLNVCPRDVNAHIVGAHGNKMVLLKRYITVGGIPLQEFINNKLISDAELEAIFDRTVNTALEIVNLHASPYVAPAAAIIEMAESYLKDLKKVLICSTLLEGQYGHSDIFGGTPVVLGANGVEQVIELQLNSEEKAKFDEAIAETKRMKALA
Protein kinase 7 (PK7), Plasmodium falciparum 3D7 (PF3D7_0213400), sequence (Q7YTF7 1-343): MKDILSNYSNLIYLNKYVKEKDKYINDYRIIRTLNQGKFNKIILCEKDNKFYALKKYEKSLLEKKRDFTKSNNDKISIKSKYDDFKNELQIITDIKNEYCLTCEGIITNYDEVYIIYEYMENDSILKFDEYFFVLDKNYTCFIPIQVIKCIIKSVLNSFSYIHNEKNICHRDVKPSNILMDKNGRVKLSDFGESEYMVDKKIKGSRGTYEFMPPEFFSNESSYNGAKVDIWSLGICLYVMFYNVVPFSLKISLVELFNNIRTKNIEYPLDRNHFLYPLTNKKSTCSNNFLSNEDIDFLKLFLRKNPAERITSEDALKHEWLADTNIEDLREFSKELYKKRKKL

Row | SMILES | growth inhibition [1] | inhibition [2] | inhibition [3] [%] | growth inhibition [4] | outcome [5] | outcome [6] | outcome [7] | outcome [8]
1 | c1ccc(CCNCc2ccc(-c3cccc(CNc4ccc5ncccc5c4)c3)cc2)cc1 | 17% | 30% | 3 | 91% (active) | inactive | inactive | inactive | inactive
2 | CC(C)CNCc1cccc(-c2ccc(CNc3ccc4ncccc4c3)cc2)c1 | 32% | 13% | -3 | 94% (active) | inactive | inactive | inactive | inactive
3 | CCCCOC(=O)C1=C(C)NC2=C(C(=O)CCC2)C1c1ccc(OC)c(Br)c1 (stereo not given) | 87% (active) | 5% | -4 | 93% (active) | inactive | inactive | inactive | inactive
4 | Cc1ccc(C(NC(=O)C2CCCCC2)c2ccc3cccnc3c2O)cc1 (stereo not given) | 59% (active) | 69% (active) | 2 | 91% (active) | inactive | inactive | inactive | inactive
5 | CC(C)c1ccc(CN2CCC(CNC(=O)c3cc(-c4cccc(Cl)c4)cs3)C2)cc1 (stereo not given) | 43% | 42% | 1 | 99% (active) | inactive | inactive | inactive | inactive
6 | Cc1[nH]c(C)c(-c2ccc(-c3ccc(C(F)(F)F)cc3C(F)(F)F)nc2)c(=O)c1Br | 97% (active) | 30% | 5 | 97% (active) | inactive | inactive | inactive | inactive
7 | O=C(Nc1cccc(-c2ccc(CN3CCNCC3)cc2)c1)c1cccc(Cl)c1 | 4% | 30% | -4 | 92% (active) | inactive | inactive | inactive | inactive
8 | Cn1cncc1C(=O)Nc1cccc(-c2ccc(-c3nc4ccc(C(F)(F)F)cc4[nH]3)cc2)c1 | 98% (active) | 4% | 1 | 97% (active) | inactive | inactive | inactive | inactive
9 | CCCCNC(=O)[C@H](Cc1ccccc1)NC(=O)c1ccc(O)c(-c2ccc(Cl)c(Cl)c2)c1 | 97% (active) | -8% | 3 | 98% (active) | inactive | inactive | inactive | inactive
10 | O=[N+]([O-])c1ccc2nccnc2c1 | 0% | -2% | -1 | 97% (active) | inactive | inactive | inactive | inactive
11 | Nc1cc(-c2ccc(Br)cc2O)nc2ccccc12 | 50% (active) | 23% | 0 | 100% (active) | inactive | inactive | inactive | inactive
12 | CCOc1cc(C(=O)NC2CC(C)(C)NC(C)(C)C2)ccc1-c1cc2cc(Cl)c(Cl)cc2[nH]1 | 46% | 37% | -1 | 101% (active) | inactive | inactive | inactive | inactive
13 | CC(C)C[C@H](NC(=O)c1ccc(OCCN2CCOCC2)cc1)C(=O)NC(/C=N/N1CCCC1=O)C(C)C (stereo not given in full) | 81% (active) | 3% | -2 | 90% (active) | inactive | inactive | inactive | inactive
14 | CCN(c1ccccc1)S(=O)(=O)c1ccc(OC)c(NC(=O)c2cccc(C(F)(F)F)c2)c1 | 70% (active) | 9% | -2 | 90% (active) | inactive | inactive | inactive | inactive
15 | COc1ccc(-c2ccc(CN(C)C3CCC(NC(=O)c4cc5ccccc5[nH]4)CC3)cc2)cn1 (stereo not given) | 2% | 31% | -1 | 88% (active) | inactive | inactive | inactive | inactive
16 | COc1ccc(CNC2CCN(C)CC2)cc1-c1ccc(S(=O)(=O)NC2CCC2)c(F)c1 | 97% (active) | 96% (active) | 7 | 101% (active) | inactive | inactive | inactive | inactive
17 | O=C(Nc1ccccc1)N1CCOC(CCN2CCC(F)(F)CC2)(c2ccc(Cl)c(Cl)c2)C1 (stereo not given) | 100% (active) | 20% | 3 | 102% (active) | inactive | inactive | inactive | inactive
18 | CC1(C)N=C(N)N=C(N)N1OCCCCCCOc1ccc(Cl)c2ccccc12 | 94% (active) | 62% (active) | 1 | 91% (active) | inactive | inactive | inactive | inactive
19 | Cc1ccc(NC(=O)c2ccc(CN3CCCN(CCC(C)C)CC3)cc2)cc1F | 31% | 40% | 1 | 91% (active) | inactive | inactive | inactive | inactive
20 | CCC1(CC)C(=O)N=C(N2CCCCC2)N(C)C1=O | 66% (active) | -4% | 1 | 89% (active) | inactive | inactive | inactive | inactive

Row | SMILES | growth inhibition [1] | inhibition [2] | inhibition [3] [%] | growth inhibition [4] | outcome [5] | outcome [6] | outcome [7] | outcome [8]
21 | O=C(Nc1ccc(CCNC2=NCCN2)cc1)Nc1ccc(CCNC2=NCCN2)cc1 | 66% (active) | 6% | 4 | 90% (active) | inactive | inactive | inactive | inactive
22 | CC(C)OC(=O)c1cccnc1SCC(=O)Nc1ccc(C(F)(F)F)cc1Cl | 88% (active) | 3% | -3 | 97% (active) | inactive | inactive | inactive | inactive
23 | COc1cc2nc(N3CCC(CNC(=O)c4ccc(-c5ccc(C(=O)N(C)C)cc5)cc4)CC3)nc(N)c2cc1OC | 89% (active) | 20% | 0 | 101% (active) | inactive | inactive | inactive | inactive
24 | Cc1noc(C)c1-c1cccc(CNCc2ccc(-c3ccc(-c4nc5ccc(F)cc5[nH]4)cc3)cc2)c1 | 92% (active) | 23% | 4 | 102% (active) | inactive | inactive | inactive | inactive
25 | Cc1ccnc2nc(C(=O)Nc3cc(Cl)ccc3N3CCOCC3)nn12 | 63% (active) | -4% | -1 | 84% (active) | inactive | inactive | inactive | inactive
26 | Cc1cccc2[nH]c(-c3ccc(-c4cccc(CN5CC(C)OC(C)C5)c4)s3)nc12 (stereo not given) | 79% (active) | 6% | -5 | 98% (active) | inactive | inactive | inactive | inactive
27 | c1ccc(-c2ccc3c(Nc4ccc5[nH]ncc5c4)ccnc3c2)nc1 | 99% (active) | 99% (active) | 4 | 100% (active) | inactive | inactive | inactive | inactive
28 | Cc1cccc(-n2c(Nc3ccc(C)c(Cl)c3)nc3ccc(S(=O)(=O)NC(C)C(C)C)cc32)c1 (stereo not given) | 97% (active) | -9% | 4 | 97% (active) | inactive | inactive | inactive | inactive
29 | Cc1cc(CNC(=O)c2ccc(-c3ccc(-c4nc5ccc(C(F)(F)F)cc5[nH]4)s3)cc2)on1 | 56% (active) | 15% | -1 | 93% (active) | inactive | inactive | inactive | inactive
30 | CC(C)C[C@H](NC(=O)OC(C)(C)C)C(=O)Nc1ccc(Cc2ccc(NC(=O)[C@H](CC(C)C)NC(=O)OC(C)(C)C)cc2)cc1 | 88% (active) | -5% | 0 | 94% (active) | inactive | inactive | inactive | inactive
31 | CCc1ccc(CN2CCC(CN(c3ccc(N4CCOCC4)c(F)c3)S(=O)(=O)c3ccc(C(C)(C)CC)cc3)CC2)cc1 | 94% (active) | 26% | -5 | 93% (active) | inactive | inactive | inactive | inactive
32 | Nc1nc(N)c2c(n1)CCC(c1ccccc1)C2 (stereo not given) | -1% | 55% (active) | 1 | 93% (active) | inactive | inactive | inactive | inactive
33 | COc1c(C2CCN(CCCCNC(=O)c3ccc(-c4ccc(C#N)cc4)cc3)CC2)cc(Cl)c2c1CCCC2 | 59% (active) | 45% | 0 | 93% (active) | inactive | inactive | inactive | inactive
34 | Oc1ccccc1-c1nc2cccnc2n1CCc1cccc(C(F)(F)F)c1 | 36% | 4% | -1 | 93% (active) | inactive | inactive | inactive | inactive
35 | Cc1ccc(CN2CCN(Cc3cccc(NC(=O)c4ccc5ccccc5c4)c3)CC2)cc1C | 23% | 62% (active) | -4 | 89% (active) | inactive | inactive | inactive | inactive
36 | O=C(Nc1ccc2c(ccn2C2CCCN(Cc3cc(F)cc(F)c3F)CC2)c1)c1ccco1 (stereo not given) | 94% (active) | 7% | -1 | 89% (active) | inactive | inactive | inactive | inactive
37 | CCNC(=O)c1cc(S(=O)(=O)N2CCN(c3ccccn3)CC2)cs1 | 94% (active) | 7% | 1 | 97% (active) | inactive | inactive | inactive | inactive
38 | O=C(Nc1ccc(OC2CCN(Cc3ccccc3)CC2)c(Cl)c1)c1ccc(F)cc1 | 92% (active) | 30% | 9 | 94% (active) | inactive | inactive | inactive | inactive
39 | O=C(c1ccc(Br)o1)N1N=C(c2cccs2)CC1c1ccc(Br)cc1 (stereo not given) | 45% | 5% | -4 | 96% (active) | inactive | inactive | inactive | inactive
40 | O=[N+]([O-])c1cc2c(cc1C=NNc1nc(Nc3ccccc3)nc(Nc3ccccc3)n1)OCO2 | 46% | -8% | -2 | 98% (active) | inactive | inactive | inactive | inactive
